# Experimental data from PubChem BioAssay AID1159580 (chemical genetic matrix, 2015).
# Screen size: about 5,500 compounds; about 2,000 (36%) were called active. Not shown: some 18% with an inconclusive outcome. This is one part of the list. Unmarked numbers belong to inactive results. No stated cut-off is given here; in the data, active means normalized growth mostly below about 0.91 (no sharp cut-off); inconclusive means no clear call, values can overlap the other calls; inactive means mostly above about 0.92.
# Experiment: chemical genetic growth profiling, strain panel (AID 1159580);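 further: tested at 20 µM; growth read once vehicle control cultures reached saturation at 30 °C; 1 = growth at the plate median or of vehicle wells; lower values mean less growth of the strain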
# Settings: S. cerevisiae deletion strains, growth OD
smiles,measurement,setting,value
COc1ccc(-c2coc3cc(O)ccc3c2=O)c(O)c1O,normalized growth,"locus YAL021C, strain ccr4, hits give low values",0.817 (active)
same,normalized growth,"locus YAL026C, strain drs2, hits give low values",0.818 (active)
same,normalized growth,"locus YAL030W, strain snc1, hits give low values",0.874 (active)
same,normalized growth,"locus YBL061C, strain skt5, hits give low values",0.825 (active)
same,normalized growth,"locus YBR009C, strain hhf1, hits give low values",0.955
same,normalized growth,"locus YBR023C, strain chs3, hits give low values",0.877 (active)
same,normalized growth,"locus YBR171W, strain sec66, hits give low values",0.984
same,normalized growth,"locus YBR231C, strain swc5, hits give low values",0.837 (active)
same,normalized growth,"locus YBR279W, strain paf1, hits give low values",0.893 (active)
same,normalized growth,"locus YCL011C, strain gbp2, hits give low values",0.898 (active)
same,normalized growth,"locus YCL016C, strain dcc1, hits give low values",0.94
same,normalized growth,"locus YCL061C, strain MRC1, hits give low values",0.925
same,normalized growth,"locus YCL069W, strain vba3, hits give low values",0.979
same,normalized growth,"locus YCR088W, strain abp1, hits give low values",0.971
same,normalized growth,"locus YDL005C, strain med2, hits give low values",0.979
same,normalized growth,"locus YDL040C, strain nat1, hits give low values",0.999
same,normalized growth,"locus YDR001C, strain nth1, hits give low values",0.976
same,normalized growth,"locus YDR069C, strain doa4, hits give low values",0.762 (active)
same,normalized growth,"locus YDR137W, strain rgp1, hits give low values",1.06
same,normalized growth,"locus YDR159W, strain sac3, hits give low values",1.05
same,normalized growth,"locus YDR195W, strain ref2",0.992
same,normalized growth,"locus YDR297W, strain sur2, hits give low values",0.898 (active)
same,normalized growth,"locus YDR334W, strain swr1, hits give low values",0.872 (active)
same,normalized growth,"locus YDR335W, strain msn5, hits give low values",0.948
same,normalized growth,"locus YDR392W, strain spt3, hits give low values",0.869
same,normalized growth,"locus YEL003W, strain gim4, hits give low values",0.977
same,normalized growth,"locus YEL037C, strain rad23, hits give low values",0.969
same,normalized growth,"locus YEL061C, strain CIN8 (second series), hits give low values",0.963
same,normalized growth,"locus YER015W, strain faa2, hits give low values",0.737 (active)
same,normalized growth,"locus YER016W, strain bim1, hits give low values",0.94
same,normalized growth,"locus YER111C, strain swi4, hits give low values",0.933
same,normalized growth,"locus YER155C, strain BEM2 (second series), hits give low values",0.944
same,normalized growth,"locus YFR010W, strain ubp6, hits give low values",0.873 (active)
same,normalized growth,"locus YGL167C, strain pmr1, hits give low values",0.979
same,normalized growth,"locus YGL173C, strain kem1, hits give low values",0.671 (active)
same,normalized growth,"locus YGL227W, strain vid30, hits give low values",0.989
same,normalized growth,"locus YGL240W, strain doc1, hits give low values",0.964
same,normalized growth,"locus YGL253W, strain hxk2, hits give low values",0.881 (active)
same,normalized growth,"locus YHR013C, strain ard1, hits give low values",0.861
same,normalized growth,"locus YHR027C, strain rpn1, hits give low values",0.669 (active)
same,normalized growth,"locus YHR030C, strain SLT2, hits give low values",1.02
same,normalized growth,"locus YHR079C, strain IRE1, hits give low values",1.02
same,normalized growth,"locus YHR142W, strain chs7, hits give low values",0.86 (active)
same,normalized growth,"locus YJL092W, strain hpr5, hits give low values",0.975
same,normalized growth,"locus YJL095W, strain BCK1 (second series), hits give low values",0.952
same,normalized growth,"locus YJL095W, strain BCK1, hits give low values",1.01
same,normalized growth,"locus YJL115W, strain asf1, hits give low values",0.968
same,normalized growth,"locus YJL129C, strain trk1, hits give low values",1.03
same,normalized growth,"locus YJL154C, strain vps35, hits give low values",0.988
same,normalized growth,"locus YJL164C, strain tpk1, hits give low values",0.863 (active)
same,normalized growth,"locus YJL166W, strain qcr8, hits give low values",0.817 (active)
same,normalized growth,"locus YJR066W, strain TOR1, hits give low values",0.927
same,normalized growth,"locus YKL160W, strain elf1, hits give low values",0.902 (active)
same,normalized growth,"locus YKR026C, strain gcn3, hits give low values",0.995
same,normalized growth,"locus YKR091W, strain srl3, hits give low values",0.991
same,normalized growth,"locus YLL001W, strain dnm1, hits give low values",0.971
same,normalized growth,"locus YLL026W, hits give low values",0.98
same,normalized growth,"locus YLL041C, strain sdh2, hits give low values",0.968
same,normalized growth,"locus YLR027C, strain aat2, hits give low values",0.93
same,normalized growth,"locus YLR113W, strain HOG1, hits give low values",1.01
same,normalized growth,"locus YLR221C, strain rsa3, hits give low values",0.92
same,normalized growth,"locus YLR258W, strain gsy2, hits give low values",0.947
same,normalized growth,"locus YLR262C, strain YPT6 (second series), hits give low values",0.743 (active)
same,normalized growth,"locus YLR320W, strain mms22, hits give low values",0.905
same,normalized growth,"locus YLR342W, strain FKS1, hits give low values",0.753 (active)
same,normalized growth,"locus YLR357W, strain rsc2, hits give low values",0.749 (active)
same,normalized growth,"locus YLR370C, strain arc18, hits give low values",0.916
same,normalized growth,"locus YLR384C, strain iki3, hits give low values",0.998
same,normalized growth,"locus YML120C, strain ndi1, hits give low values",1
same,normalized growth,"locus YMR058W, strain fet3, hits give low values",0.333 (active)
same,normalized growth,"locus YMR125W, strain sto1, hits give low values",1.01
same,normalized growth,"locus YMR129W, hits give low values",0.967
same,normalized growth,"locus YMR205C, strain PFK2, hits give low values",0.971
same,normalized growth,"locus YMR231W, strain pep5, hits give low values",0.937
same,normalized growth,"locus YNL071W, strain lat1, hits give low values",0.955
same,normalized growth,"locus YNL183C, strain NPR1, hits give low values",0.965
same,normalized growth,"locus YNL209W, strain ssb2, hits give low values",0.633 (active)
same,normalized growth,"locus YNL248C, strain rpa49, hits give low values",0.939
same,normalized growth,"locus YNL322C, strain KRE1 (second series), hits give low values",0.974
same,normalized growth,"locus YNR049C, strain mso1, hits give low values",0.982
same,normalized growth,"locus YOR001W, strain rrp6, hits give low values",0.988
same,normalized growth,"locus YOR070C, strain gyp1, hits give low values",0.943
same,normalized growth,"locus YOR080W, strain dia2, hits give low values",0.986
same,normalized growth,"locus YOR083W, strain WHI5, hits give low values",0.866 (active)
same,normalized growth,"locus YOR106W, strain vam3, hits give low values",0.542 (active)
same,normalized growth,"locus YOR231W, strain MKK1, hits give low values",1.04
same,normalized growth,"locus YOR265W, strain rbl2, hits give low values",0.918 (active)
same,normalized growth,"locus YOR270C, strain vph1, hits give low values",0.96
same,normalized growth,"locus YOR290C, strain snf2, hits give low values",0.961
same,normalized growth,"locus YPL051W, strain arl3, hits give low values",0.686 (active)
same,normalized growth,"locus YPL078C, strain atp4, hits give low values",0.991
same,normalized growth,"locus YPL106C, strain sse1, hits give low values",0.813 (active)
same,normalized growth,"locus YPL240C, strain hsp82, hits give low values",0.975
same,normalized growth,"locus YPL256C, strain CLN2, hits give low values",1.02
